Reference: the supplement of paper PMC3545927
The other results are listed elsewhere or left out. The true hit rate is not given.

B1: HC1134 (peptide)
chain: CAILSSLTVTAGNASASA
B2: HC446 (peptide)
chain: CAIGGAGNNTAGNASASA
B3: HC1337 (peptide)
chain: CAGSSSTSGIAGNASASA
B4: HC160 (peptide)
chain: CAEVVTPTWVAGNASASA
B5: FS-267 (peptide)
chain: CALASRGARVAGNASASA
B6: FS-1571 (peptide)
chain: CASPPRRARVAGNASASA
B7: HC1129 (peptide)
chain: CAESDAAARVAGNASASA
B8: FS-1187 (peptide)
chain: CAASRRRARVAGNASASA
B9: FS-3095 (peptide)
chain: CARSRRRSRVAGNASASA
B10: FS-307 (peptide)
chain: CAVAARRARVAGNASASA
B11: HC809 (peptide)
chain: CAGKFLADGGAGNASASA
B12: HC953 (peptide)
chain: CAYLVAYQATAGNASASA
B13: HC1450 (peptide)
chain: CALIVFPDLGAGNASASA
B14: FS-2078 (peptide)
chain: CARRRRHRSYAGNASASA
B15: FS-2453 (peptide)
chain: CARRRRHSPPAGNASASA
B16: FS-2792 (peptide)
chain: CARRRRPGGPAGNASASA
B17: FS-2233 (peptide)
chain: CARRRRHEGPAGNASASA
B18: FS-3062 (peptide)
chain: CARRRRASAPAGNASASA
B19: HC1953 (peptide)
chain: CARCTTPCSGAGNASASA
B20: HC2181 (peptide)
chain: CAENVTSTWVAGNASASA
B21: HC173 (peptide)
chain: CAPGGGQIVGAGNASASA
B22: HC2150 (peptide)
chain: CAVVVTSTWVAGNASASA
B23: HC2205 (peptide)
chain: CAEVVTSLWVAGNASASA
B24: HC1943 (peptide)
chain: CAACTTPCSGAGNASASA
B25: HC2546 (peptide)
chain: CASTPCSAMLAGNASASA
B26: FS-2597 (peptide)
chain: CARRRRLLIKAGNASASA
B27: FS-2374 (peptide)
chain: CARRRRHTFKAGNASASA
B28: FS-2784 (peptide)
chain: CARRRRAAATAGNASASA
B29: FS-2142 (peptide)
chain: CARHHRAAATAGNASASA
B30: FS-2188 (peptide)
chain: CARSTRFAATAGNASASA
B31: FS-2462 (peptide)
chain: CARSRRHSPHAGNASASA
B32: FS-2091 (peptide)
chain: CARSRRVQCHAGNASASA

Biological target: furin, P09958
Assay: furin cleavage Z-score vs untreated control; higher = more cleavage, active = 3.5 or more, inactive = 1 or less, 8 variable residues between constant flanks
Method in brief: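 Furin cleavage was scored on 8-mer peptides joined to a cDNA oligonucleotide and bound to magnetic beads at the N-terminus. Digestion with purified furin (1:10 enzyme:substrate, 0.01 ml, 50 mM HEPES pH 7.5, CaCl2, NaCl) lasted 7.5, 15 or 30 min. Freed DNA was tagged with adapters by PCR, sequenced and counted; the cleavage Z-score is the lowess-adjusted log count versus furin-free reactions, scaled by median absolute deviation.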

Chain of furin, P09958 (P09958 whole entry): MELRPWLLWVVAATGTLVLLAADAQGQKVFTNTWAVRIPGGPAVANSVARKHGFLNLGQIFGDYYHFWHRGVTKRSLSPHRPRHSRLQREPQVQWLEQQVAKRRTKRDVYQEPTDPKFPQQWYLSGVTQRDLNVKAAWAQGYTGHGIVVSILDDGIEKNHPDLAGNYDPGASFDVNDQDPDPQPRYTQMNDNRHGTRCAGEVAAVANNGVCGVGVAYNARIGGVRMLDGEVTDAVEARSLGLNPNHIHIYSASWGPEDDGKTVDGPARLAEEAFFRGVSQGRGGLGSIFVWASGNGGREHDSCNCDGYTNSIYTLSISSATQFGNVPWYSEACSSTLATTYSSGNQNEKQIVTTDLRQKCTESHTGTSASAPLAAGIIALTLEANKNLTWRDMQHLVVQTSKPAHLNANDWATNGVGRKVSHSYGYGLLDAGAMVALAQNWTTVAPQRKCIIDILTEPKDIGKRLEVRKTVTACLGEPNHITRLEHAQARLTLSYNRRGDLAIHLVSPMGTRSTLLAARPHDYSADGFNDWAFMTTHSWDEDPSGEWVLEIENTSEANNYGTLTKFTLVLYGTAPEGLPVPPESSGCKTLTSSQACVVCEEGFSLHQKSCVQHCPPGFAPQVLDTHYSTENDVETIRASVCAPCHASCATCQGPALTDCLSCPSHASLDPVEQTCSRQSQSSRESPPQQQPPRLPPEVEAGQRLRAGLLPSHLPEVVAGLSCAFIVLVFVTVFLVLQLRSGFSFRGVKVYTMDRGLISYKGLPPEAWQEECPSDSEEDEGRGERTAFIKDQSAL

Sequence	furin cleavage Z-score (7.5 min)	furin cleavage Z-score (15 min)	furin cleavage Z-score (30 min)
B1	-0.227 (inactive)	-0.375 (inactive)	-0.271 (inactive)
B2	0.332 (inactive)	-0.689 (inactive)	0.317 (inactive)
B3	0.384 (inactive)	0.604 (inactive)	-0.961 (inactive)
B4	0.0725 (inactive)	-1.35 (inactive)	-0.017 (inactive)
B5	-0.386 (inactive)	-0.302 (inactive)	0.249 (inactive)
B6	0.556 (inactive)	0.566 (inactive)	3.24
B7	-0.953 (inactive)	-0.591 (inactive)	-1.03 (inactive)
B8	3.47	3.01	4.72 (active)
B9	1.94	0.692 (inactive)	3.48
B10	1.69	3.8 (active)	3.48
B11	-1.28 (inactive)	-0.358 (inactive)	-0.637 (inactive)
B12	-0.934 (inactive)	-0.739 (inactive)	-1.07 (inactive)
B13	-0.678 (inactive)	-1.11 (inactive)	-0.0519 (inactive)
B14	6.85 (active)	11.1 (active)	9.14 (active)
B15	5.59 (active)	8.37 (active)	6.78 (active)
B16	-0.8 (inactive)	-0.454 (inactive)	0.146 (inactive)

Sequence	furin cleavage Z-score (7.5 min)	furin cleavage Z-score (15 min)	furin cleavage Z-score (30 min)
B17	3.52 (active)	4.96 (active)	4.69 (active)
B18	7.44 (active)	6.83 (active)	5.33 (active)
B19	-0.496 (inactive)	-1.94 (inactive)	-0.955 (inactive)
B20	0.856 (inactive)	-1.06 (inactive)	0.371 (inactive)
B21	-0.67 (inactive)	-2.32 (inactive)	0.322 (inactive)
B22	-0.0276 (inactive)	-0.308 (inactive)	-1.74 (inactive)
B23	0.73 (inactive)	-1.3 (inactive)	-0.955 (inactive)
B24	-1.45 (inactive)	-0.341 (inactive)	-0.2 (inactive)
B25	1.06	0.507 (inactive)	-0.199 (inactive)
B26	-0.832 (inactive)	-0.657 (inactive)	-0.82 (inactive)
B27	6.02 (active)	8.84 (active)	8.36 (active)
B28	8.16 (active)	6.75 (active)	5.42 (active)
B29	-0.187 (inactive)	1.63	1.18
B30	-0.54 (inactive)	-0.334 (inactive)	1.52
B31	9.64 (active)	10.4 (active)	9.06 (active)
B32	-0.135 (inactive)	-0.538 (inactive)	-0.773 (inactive)
